# Assay outcomes (PubChem)
# BoNT A protease: inhibitors of Botulinum neurotoxin A light chain protease; multiplex microsphere protease substrate cleavage, flow cytometry; inhibition, % at 10 µM; actives 0.17% (n = 360,000); AID 588499; also: plate controls were buffer without enzyme for full effect and enzyme alone for no effect
# BoNT F protease: blocks Botulinum neurotoxin F light chain protease | inhibition, % at 10 µM | AID 588497 | Multiplex microsphere protease cleavage assay, flow cytometry | actives 0.22% (n = 360,000); in the data active = inhibition above about 35%, passing the limit was not always enough; inconclusive = no clear call, values can overlap the other calls; also: plate controls were buffer without enzyme for full effect and enzyme alone for no effect
# VHR inh abs: blocks human VHR1 dual specificity phosphatase. P51452. recombinant VHR phosphatase, pNPP absorbance. inhibition, % at 13.3 µM. actives 0.52% (n = 290,000); in the data active = inhibition above about 50%
# Anthrax LF inh2: blocks Bacillus anthracis lethal factor protease | P15917 | multiplex microsphere protease cleavage assay, LF | inhibition, % at 10 µM | actives 0.12% (n = 360,000) | AID 588501; also: plate controls were buffer without enzyme for full effect and enzyme alone for no effect
# Target sequence (P15917 whole entry, looked up): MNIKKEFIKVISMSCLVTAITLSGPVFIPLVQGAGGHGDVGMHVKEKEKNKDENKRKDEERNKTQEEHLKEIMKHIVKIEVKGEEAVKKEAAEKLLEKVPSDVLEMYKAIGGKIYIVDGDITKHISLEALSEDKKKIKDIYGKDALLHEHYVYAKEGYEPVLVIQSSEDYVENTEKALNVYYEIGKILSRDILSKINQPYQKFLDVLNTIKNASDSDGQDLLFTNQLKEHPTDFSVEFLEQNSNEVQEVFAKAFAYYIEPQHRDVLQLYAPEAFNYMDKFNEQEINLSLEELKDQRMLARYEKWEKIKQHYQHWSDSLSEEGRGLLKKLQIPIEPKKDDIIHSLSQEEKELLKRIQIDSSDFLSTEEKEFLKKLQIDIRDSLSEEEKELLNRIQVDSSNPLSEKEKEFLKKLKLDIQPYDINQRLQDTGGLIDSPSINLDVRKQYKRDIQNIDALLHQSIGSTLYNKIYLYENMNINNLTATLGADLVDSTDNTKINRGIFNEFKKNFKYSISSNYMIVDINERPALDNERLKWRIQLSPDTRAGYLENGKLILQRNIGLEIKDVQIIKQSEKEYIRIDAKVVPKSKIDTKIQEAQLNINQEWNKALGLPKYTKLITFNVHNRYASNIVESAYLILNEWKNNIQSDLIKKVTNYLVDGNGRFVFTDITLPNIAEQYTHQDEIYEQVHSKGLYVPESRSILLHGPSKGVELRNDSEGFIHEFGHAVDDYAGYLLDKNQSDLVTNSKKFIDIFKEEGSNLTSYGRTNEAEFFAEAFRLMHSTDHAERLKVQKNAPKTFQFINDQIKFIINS
# Autofluor counter: compound fluorescence in toxin protease inhibitor counterscreen | compound autofluorescence counterscreen, microsphere flow cytometry; stronger effect = higher value | fluorescence intensity (concentration not given with the values) | actives 3.1% (n = 360,000) | AID 624483; in the data active = fluorescence intensity above about 16000; inconclusive = no clear call, values can overlap the other calls
# MazF activator: activators of E. coli MazEF toxin-antitoxin RNase; P0AE70; FAM/BHQ RNA-DNA oligo cleavage fluorescence, 5 h; activation, % at 20 µM; actives 0.32% (n = 350,000); AID 504720; in the data active = activation above about 50%
# * = called active by the depositor; ? = inconclusive; / = no result given. Hits are enriched below; roughly 4% of the tested compounds scored in any of these assays. Rule as the data show it, unless noted: active = inhibition above about 30%; inconclusive = no clear call, values can overlap the other calls; inactive = below that.
SMILES,BoNT A protease,BoNT F protease,VHR inh abs,Anthrax LF inh2,Autofluor counter,MazF activator
COc1ccc(OCCCC(=O)Nc2cc(Cl)ccc2-n2cncn2)cc1,-87.4,-131.0,/,-19.7,17700*,-0.9
Cc1ccccc1NC(=O)c1ccc(F)c(S(=O)(=O)N2CCN(c3ccccn3)CC2)c1,-3.5,-3.8,21.4,-3.0,23271*,1.7
Nc1c(N2CCOCC2)cc(Cl)c2nonc12,?,-3.2,-0.8,-2.1,23187*,-2.7
C=CCn1c(C)nnc1SCC(=O)Nc1cc(S(=O)(=O)N2CCCC2)ccc1Cl,1.8,5.3,/,1.8,5668,-0.9
Cc1ccc(CNC(=O)C2CC(=O)N(CCC(C)C)C2)cc1 (stereo not given),0.1,-1.8,26.9,0.7,3500,-12.0
CN1CCN(c2nc3c(c(=O)[nH]c(=O)n3C)n2CCSc2nc3ccccc3s2)CC1,-0.1,-4.6,13.6,-4.7,5133,8.7
O=C(CSC1=NCCS1)Nc1ccc(S(=O)(=O)NC2CCCCC2)cc1,-0.7,-4.1,42.2,-1.6,8080,-7.1
Cc1ccc(N(C(=O)c2csnn2)C(C(=O)NC2CCCCC2)c2ccccn2)c(C)c1 (stereo not given),2.2,-7.9,30.5,6.0,3791,5.7
COc1cccc(N(CC(=O)NCCN2CCOCC2)S(=O)(=O)c2ccccc2)c1,-0.3,-7.3,/,-6.6,?,0.1
Cc1cnc(NC(=O)CSc2nnc(Cc3ccccc3)n2C)s1,-4.4,-5.2,1.8,-1.4,21335*,-1.5
O=C(O)c1cc(N2C(=O)C3C4C=CC(C4)C3C2=O)ccc1NCc1cccnc1 (stereo not given),0.5,-0.6,7.9,-1.9,23049*,8.0
O=c1oc2ccccc2cc1-c1csc(NN=C2CCCCC2)n1,4.4,-12.8,21.9,0.8,12422,-2.4
O=C1c2ccccc2C(=O)N1CCCc1nc2ccccc2c(=O)n1CCCn1ccnc1,-8.6,-12.2,20.0,1.0,19567*,5.8
O=C(Nc1cccc(C(F)(F)F)c1)C1CCCN(S(=O)(=O)c2cnc[nH]2)C1 (stereo not given),2.0,1.5,-22.2,-2.6,22065*,-7.5
Brc1ccccc1OCCCN1CCOCC1,1.1,-0.4,8.8,-6.9,23079*,5.3
O=C(O)c1ccc(F)c(S(=O)(=O)Nc2ccccc2Cl)c1,-0.1,0.1,-8.3,-0.5,23288*,-0.2
CCCCCn1cnnc1SCC(=O)c1ccc2c(c1)OCO2,0.8,-5.3,/,-1.5,3288,5.6
O=C1c2ccccc2N(Cc2ccc(Cl)cc2)C2=NCCN12,-0.1,-7.1,4.7,-0.8,2695,145.7*
Cc1cc(Cl)ccc1NC(=O)COC(=O)c1cc([N+](=O)[O-])ccc1N1CCOCC1,-187.1,-287.1,/,-43.9,49183*,4.4
NC(=O)c1ccsc1NC(=O)CSc1n[nH]c(N)n1,0.1,2.4,/,-3.7,3459,-11.4
CN(CC(=O)Nc1ccc2c(c1)OCO2)CC(=O)Nc1ccc(F)c(F)c1F,0.0,5.1,/,2.2,3377,-1.0
Cc1ccc(C)c(S(=O)(=O)Nc2ccc3oc(C)c(C(=O)O)c3c2)c1,1.0,7.3,8.0,-2.6,5122,6.8
CCCc1cc(=O)[nH]c(SCc2cc(Cl)ccc2OC(F)F)n1,-5.1,-7.5,42.0,-2.2,24635*,-7.8
COc1cc(C(=O)Nc2cc(C)ccc2C)ccc1OCc1c(C)noc1C,0.3,0.3,/,1.8,3052,5.5
O=C(COc1ccc(Cl)cc1Cl)NCc1ccncc1,0.8,0.3,2.8,0.5,19178*,-1.1
SMILES,BoNT A protease,BoNT F protease,VHR inh abs,Anthrax LF inh2,Autofluor counter,MazF activator
CC(=O)c1cccc(NS(=O)(=O)c2cc(OCC(N)=O)c(C)cc2Cl)c1,1.5,3.5,18.6,-2.4,19294*,5.8
Cc1ccsc1-c1ccnc(-n2cccc2)n1,-1.1,-2.2,-7.2,-1.8,16296*,-15.1
COc1cc(CC(=O)OCC(=O)Nc2ccc3c(c2)OCCO3)cc(OC)c1OC,-0.3,-4.2,-14.0,-0.2,2215,3.2
O=[N+]([O-])c1ccc(N=Cc2sc3ccccc3c2O)cc1,2.3,3.7,-0.9,0.3,2606,18.1
CC(=O)Nc1nc(COc2ccc3ccccc3c2)cs1,-1.6,-1.3,14.0,-8.4,23460*,1.7
CCN(c1ccc(N=Cc2c(O)n(Cc3ccc(OC)cc3)c(=O)c3ccccc23)cc1)C(C)C,37.4*,52.0*,-10.5,13.3,55670*,-452.0
Cc1ccc(C)c(S(=O)(=O)N2CCCC2CNC(=O)C(=O)NCCc2ccccc2)c1 (stereo not given),-7.4,-24.4,/,-2.7,?,0.9
CC(=O)Nc1ccc(C(=O)CSc2nc3ccccc3n2CC(=O)N2CCCC2)cc1,-0.5,-3.7,11.3,-1.0,16357*,-0.5
